Measurements reported in ChEMBL document CHEMBL3988442, “University of Dundee, Small-Polar-MMV Screening Library” (2021).
The whole screen tested about 53,000 compounds, of which about 900 (1.7%) showed an effect of 50% or more. Only a selection was taken, and strong results are over-represented in it overall.

tested on: Mycobacterium tuberculosis; assay: Cornell - Phenotypic assay to identify agents that inhibit growth of Mycobacterium tuberculosis; format: functional; set-up: scale not given: direction of the effect not stated beside the values; conditions: 10 mM as filed; unlikely as a test dose

Compound | Percent Effect [%]
Cn1cc(CC(=O)N2CCCC(c3cc(C(F)(F)F)[nH]n3)C2)cn1 (configuration not stated) | -14.78
Cc1nn(C)cc1NC(=O)CN1CCC(Oc2cnccn2)CC1 | 11.01
CCOc1cccc2c1OCC(C(=O)NS(=O)(=O)c1cncc(Br)c1)=C2 | 44.21
Cc1nc(NC2CCN(S(=O)(=O)c3ccccc3)CC2)[nH]c(=O)c1C | -2.855
Cc1nc(CN2C[C@H]3C[C@H](C(=O)NCC4CC4)N(C)[C@H]3C2)cs1.O=C(O)C(F)(F)F.O=C(O)C(F)(F)F.O=C(O)C(F)(F)F | -25.01
CCCS(=O)(=O)N1CCC2(CC1)CN(CC1CCOC1)c1ccccc12.O=C(O)C(F)(F)F (configuration not stated) | 53.88
OC(CN(Cc1ccccc1)Cc1ccncc1)c1cccs1 (configuration not stated) | 4.252
CCC(=O)N1CCC(c2ncc3c(n2)CCNC3)CC1 | -31.27
O=C(NCC(O)c1ccoc1)Nc1c(F)cccc1F (configuration not stated) | 6.365
COc1ccc(CN2CC[C@@H]3[C@H]2CCC(=O)N3c2cnn(C)c2)cc1.O=C(O)C(F)(F)F | -0.7852
Cc1cnc(C)c(N2CCCC(CO)(Cc3ccccc3C)C2)n1 (configuration not stated) | 5.498
CCS(=O)(=O)NCCNc1cc(-n2cccc2)ncn1 | 13.54
O=C(NCc1ccncc1)N1CC(Cc2ccccc2F)C1 | 8.731
CC(C)Nc1cc(-c2c[nH]nc2C2CCN(C(=O)C3CC3)C2)ccn1 (configuration not stated) | 31.29
Cc1cccc(CN2C[C@@H]3CN(C(=O)NC(C)C)C[C@@H]3C2=O)n1.O=C(O)C(F)(F)F | 25.36
O=C(CCc1nnc(-c2ccsc2)o1)NCC1CCN(C2CC2)C1 (configuration not stated) | -9.076
CC(C)(C)n1ncc2c(=O)[nH]c(NC3CC=CC3)nc21 | 82.93
CCCC1(CO)CCCN(c2ncnc3c2c(C)nn3C)C1 (configuration not stated) | -13.93
Cc1cc(CN2CCN(C(C)c3nc(C(C)C)no3)CC2)no1 (configuration not stated) | -1.591
COCC1CN(Cc2ccc(F)cc2)Cc2nn(C)cc21.O=C(O)C(F)(F)F (configuration not stated) | 21.43
CCc1ccc(CN(C)C(=O)C(c2ccccc2F)N(C)C)nc1 (configuration not stated) | 0.2159
Cc1nccc(C2CN(Cc3ccc(-c4ccccc4C(=O)O)o3)C2)n1 | 19.38
CSc1sc2c(O)cc(=O)[nH]c2c1C(N)=O | 28.59

Compound | Percent Effect [%]
CS(=O)(=O)c1ccc(NCC2CCCO2)c(S(C)(=O)=O)c1 (configuration not stated) | -21.42
Cc1nc(C)n(CC2CCCN2CCCc2nc3ccccc3o2)n1 (configuration not stated) | 0.1227
CC(NC(=O)N1CCN(c2cccs2)CC1)c1ccncc1 (configuration not stated) | 62.51
COCC(=O)N1CCCCC1c1nc(CN(C)C(C)=O)cc(N(C)C)n1 (configuration not stated) | -40.24
COC(=O)CNC(=O)C(C)Oc1ccccc1C(F)(F)F (configuration not stated) | -2.134
O[C@@H]1CN(c2nc3ccccc3o2)CC[C@H]1c1ccc2c(c1)OCO2 | 1.12
CN(Cc1ccc(-n2cccn2)cc1)C(=O)CCC(F)(F)F | -2.335
FC(F)(F)c1cc(C2CCCN(c3cnccn3)C2)n2ccnc2n1 (configuration not stated) | 5.193
Cc1c[nH]c(CN(C)C(=O)[C@]23CNC[C@H]2CNC3)n1 | -19.02
Cc1cc(C)nc(N2CCC(C(=O)O)(n3ccc(C(C)(C)C)n3)CC2)n1 | 67
CC(C)OCCC(=O)NCCc1csc(N2CCCC2)n1 | -16.85
Cc1cncc(C2CCN(Cc3cnc(C)nc3)CC2)n1 | 56.88
COc1ccc(Cl)cc1-c1nc(N)nc(N)n1 | -5.371
CCc1c(C)nc(-n2nc(C3CC3)cc2NC(C)=O)[nH]c1=O | 9.536
Fc1cccc(CN2CCC(c3n[nH]c4ncccc34)CC2)c1F | 12.02
CCc1ccccc1NCc1nc2[nH]c(C)c(C)c(=O)n2n1 | -10.14
CC(C)N(C)Cc1n[nH]c2c1CCN(C(=O)c1ccc[nH]1)C2.O=C(O)C(F)(F)F | -20.42
CN(c1ncccc1CNC(=O)c1cscn1)C1CCCCC1 | 20.11
COc1ccc(NC(=O)Cn2nc(C)c(C(C)=O)c2C)cc1 | 109.6
CC(Nc1nc(-c2ccncc2)nc2c1CCNC2)c1ccccc1 (configuration not stated) | 16.91
COc1ccc(OCc2cc(C(=O)N3C[C@@H](C)O[C@@H](C)C3)n[nH]2)c(Cl)c1 | 4.963
CCC(=O)N1CCC(c2nc(N3CCCCC3)ncc2S(C)(=O)=O)CC1 | 49.28
COc1nsc2nc(C3CCCN3C(C)=O)ccc12 (configuration not stated) | 51.54

Compound | Percent Effect [%]
CCCc1cncnc1N1CCC(NCc2ccncc2)CC1 | -49.68
CCCN1C[C@H]2CC[C@@H]1CN(Cc1ccc(Cn3cccn3)cc1)C2 | -2.42
CCOCC1CN(Cc2ccc(OC)cc2)Cc2nn(C)cc21.O=C(O)C(F)(F)F (configuration not stated) | -10.16
Cc1noc(-c2cnc(NC(C)C)nc2-c2ccco2)c1C | 32.42
CC(C)c1nnc(CN(C)C(c2ccccc2)c2ccc(F)cc2)o1 (configuration not stated) | 32.65
O=C(O)C(F)(F)F.O=C(O)C(F)(F)F.c1nc(CN2CCC3(CC2)COCCN3CC2CC2)c[nH]1 | 14.15
CC(C)Oc1cccc(C(O)CNC(=O)NCc2cccs2)c1 (configuration not stated) | 7.446
Cc1cc(-c2cnc(NC3CCCC3)nc2-c2ccc(C)o2)on1 | 92.52
CNc1oc(COc2ccc3c(c2)OCO3)nc1C#N | -5.351
CCC(C)NC(=O)NCc1cc2n(n1)CCCN(C1CCCCC1)C2 (configuration not stated) | -10.73
CCCc1nc(CN(CCO)Cc2cc(Br)ccc2F)no1 | 55.91
CCN(Cc1nc(C)no1)C(=O)C1CC(=O)N(Cc2ccccn2)C1 (configuration not stated) | 0.6142
CCOc1ccc(NC(=O)c2cc(C)c(C)o2)cc1CO | 22.28
NCCc1cccc(CN2CCN(c3ccccc3)C(=O)C2)c1 | -23.11
CC(C)Nc1ncccc1C(=O)NCc1ncc[nH]1 | 21.23
Cc1cnc(C(=O)N2CCCC3(CCN(c4cnn(C)c4)C3=O)C2)cn1 (configuration not stated) | -8.899
Clc1ccc(COCC2CCN(Cc3ccccn3)CC2)cc1.O=C(O)C(=O)O | 33.78
CCCN1C[C@H]2CC[C@@H]1CN(Cc1ccc(-n3cccn3)cc1)C2 | 53.91
COCC1c2nnn(CC3CC3)c2CCN1Cc1ccncc1.O=C(O)C(F)(F)F.O=C(O)C(F)(F)F (configuration not stated) | 18.59
Cc1ccccc1CN1CCCN(S(=O)(=O)N(C)C2CCCCC2)CC1 | 58.2
Clc1ccc(Cc2nc(CNCCn3cccn3)cs2)cc1 | 60.1
